± gives the standard deviation.
Assays:
[1] = system: MILI (PIWIL2) piRISC loaded with L1MC piRNA (26 nt); test: pre-steady-state target cleavage rate (min^-1); guide: L1MC piRNA 5'p-UAACUAAAUACUAUGCAAGCUGUAGG; higher = faster piRNA-guided slicing of the target
Method in brief: (§1)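 Cleave-'n-Seq reactions paired 0.1 nM transcribed, DNA-blocked target RNA library with 1 nM active affinity-purified piRISC holding one synthetic guide, plus or minus 500 nM GTSF1 partner protein, in HEPES–potassium acetate buffer at 33 °C for 0–8 or 0–960 min. After sequencing of uncleaved targets and normalisation to depth and weakly complementary targets, the pre-steady-state cleavage rate was taken from a burst-and-steady-state fit. Three trials were pooled, and k3 was capped at 0.0001 min^-1.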

[2] = system: EfPiwi piRISC loaded with L1MC piRNA (26 nt); test: pre-steady-state target cleavage rate (min^-1); auxiliary factor: 500 nM Ephydatia muelleri Gtsf1; guide: L1MC piRNA 5'p-UAACUAAAUACUAUGCAAGCUGUAGG; MIWI and MILI are mouse PIWI proteins and EfPiwi is from a freshwater sponge; tags in brackets are library labels; higher = faster piRNA-guided slicing of the target
Method in brief: as §1

[3] = auxiliary factor: 500 nM mouse GTSF1
[4] = auxiliary factor: none (no GTSF1)

Sequence	pre-steady-state target cleavage rate [1, 3]	pre-steady-state target cleavage rate [1, 4]	pre-steady-state target cleavage rate [2]
UCCUCUUACAGCUUGCAUAGUAUUUAGUUA	0.35 ± 0.015	0.00963 ± 0.0032	0.243 ± 0.061
UCCUGCUACAGCUUACAUAGUAUUUAGUUA	0.274 ± 0.026	0.00609 ± 0.0025	0.0151 ± 0.0038
UCCUGGAACCGCUUGCAUAGUAUUUAGUUA	0.265 ± 0.015	0.0108 ± 0.002	0.0172 ± 0.0054
UCCUGGAUCCAGCUUGCAUAGUAUUUAGUUA	0.3 ± 0.017	0.00437 ± 0.003	0.126 ± 0.022
UCCUCGAACAGCUUGCAUAGUAUUUAGUAA	0.242 ± 0.015	0.00453 ± 0.0022	0.0173 ± 0.0064
UCCUGCUUCAGCUUGCAAAGUAUUUAGUUA	0.122 ± 0.0063	0.00828 ± 0.0015	0.0683 ± 0.018
UCCUGGAACAGCUUGCAUAGUAUUAUGUUA	0.105 ± 0.026	0.00259 ± 0.0025	0.00324 ± 0.0021
UCCUCCUAGAGCUUGCAUAGUAUUUAGUUA	0.232 ± 0.019	0.00656 ± 0.0021	0.0186 ± 0.0054
UCCUCCUACAGCUUGCAUAGUAUUUAGGUUA	0.251 ± 0.045	0.00312 ± 0.0031	0.00552 ± 0.0017
UCCUGGUAGAGCUUGGAUAGUAUUUAGUUA	0.15 ± 0.0091	0.00624 ± 0.0029	0.004 ± 0.0023
UCCUGGAUGUCCUUUGCAUAGUAUUUAGUUA	0.0866 ± 0.015	0.0072 ± 0.0024	0.00785 ± 0.0043
UCCUGCUACAGCUACCAUAGUAUUUAGUUA	0.233 ± 0.032	0.0038 ± 0.0024	0.00308 ± 0.0021
UCCUGGUACAGCUUGCUUAGUAAUUAGUUA	0.128 ± 0.036	0.0116 ± 0.0032	0.00675 ± 0.0033
UCCUGGAACACCUUGCAUAGUAAUUAGUUA	0.191 ± 0.031	0.00362 ± 0.0024	0.00283 ± 0.0022
UCCUCCUAGAGCUUGCAAAGUAUUUAGUUA	0.14 ± 0.0099	0.00516 ± 0.002	0.0214 ± 0.006
UCCUGCCUACAGCUUGCAUAGUAUUUAGUUA	0.342 ± 0.022	0.0113 ± 0.0037	0.0909 ± 0.021
UCCUCCUACAGCCUUGCAUAGUAUUUAGUUA	0.262 ± 0.019	0.0101 ± 0.0026	0.0222 ± 0.0079
UCCUGCUACGGCUUGCAUAGUAUUUAGUUA	0.276 ± 0.021	0.00977 ± 0.0025	0.00972 ± 0.0027
UCCUCCUACAGCUUGCAUAGUAUUUAGUAA	0.246 ± 0.021	0.00585 ± 0.0026	0.0113 ± 0.005

Reference: the supplement of paper PMC10338343
